Test [1] deals with human Thyroid hormone Receptor alpha (TRa), THRA (gene 7067) (UniProt P10827). Briefly: ATG_hTRa_XSP1: Attagene TRANS-FACTORIAL Multi-Species (XSP1) HepG2 Assay for human Thyroid hormone Receptor alpha (TRa) (AID 2283805). The gist of the method:
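HepG2 cells transiently transfected with GAL4-UAS reporter units expressing chimeric NR-Gal4 proteins, dosed 24 hours with 3 nM 6-alpha-fluorotestosterone present. Reporter mRNA measured by RT-PCR and capillary electrophoresis; gain of signal fitted versus DMSO.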

The test system of test [2] is turtle Thyroid Hormone Receptor, alpha (TRa), gene 101949057. In words: ATG_trTRa_XSP1: Attagene TRANS-FACTORIAL Multi-Species (XSP1) HepG2 Assay for turtle Thyroid Hormone Receptor, alpha (TRa) (AID 2283806). The gist of the method:
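HepG2 cells transiently transfected with GAL4-UAS reporter units and chimeric receptor-Gal4 constructs, with 3 nM 6-alpha-fluorotestosterone present. Reporter mRNA was quantified 24 h after dosing by RT-PCR, 6-FAM labelling and capillary electrophoresis; gain of signal versus DMSO.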

Test [3] deals with zebrafish Thyroid Hormone Receptor alpha (TRa), thraa (gene 30670) (UniProt Q98867). Briefly: ATG_zfTRa_XSP1: Attagene TRANS-FACTORIAL Multi-Species (XSP1) HepG2 Assay for zebrafish Thyroid Hormone Receptor alpha (TRa) (AID 2283807). The gist of the method:
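HepG2 cells transiently transfected with GAL4-UAS reporter units including a zebrafish TRa–Gal4 chimera, dosed 24 h with 3 nM 6-alpha-fluorotestosterone present. Reporter mRNA quantified by RT-PCR and capillary electrophoresis; gain versus DMSO.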

Test [4] addresses human Thyroid hormone Receptor beta (TRb), THRB (gene 7068) (UniProt P10828). Briefly: ATG_hTRb_XSP1: Attagene TRANS-FACTORIAL Multi-Species (XSP1) HepG2 Assay for human Thyroid hormone Receptor beta (TRb) (AID 2283808). On the procedure:
ATG_XSP1_multi-species_TRANS is a cell-based, multiplexed assay created by modifying the existing Attagene TRANS-FACTORIAL system to include a panel of nuclear receptors from some or all the following species: human (Homo sapiens), mouse (Mus musculus), frog (Xenopus laevis), zebrafish (Danio rerio), chicken (Gallus gallus), and turtle (Chrysemys picta). The ECOTOX-FACTORIAL format uses HepG2, a human liver cell line, with measurements taken at 24 hours after chemical dosing in a 24-well plate. Xsp1 included 3 nM 6-alpha-fluorotestosterone to partially stimulate the androgen receptor.ATG_hTRb_XSP1 is one of 29 assay components measured or calculated from the ATG_XSP1_multi-species_TRANS assay. It is designed to make measurements of mRNA induction, a form of inducible reporter, as detected with fluorescence intensity signals by Reverse transcription polymerase chain reaction (RT-PCR) and Capillary electrophoresis technology.The assay endpoint ATG_hTRb_XSP1 was analyzed in the positive analysis fitting direction relative to DMSO as the negative control and baseline of activity. […] Furthermore, this assay endpoint can be referred to as a primary readout, because this assay has produced multiple assay endpoints where this one serves a reporter gene function. […]

For test [5], the target named is zebrafish Thyroid Hormone Receptor beta (TRb), thrb (gene 30607) (UniProt Q9PVE4). In words: ATG_zfTRb_XSP1: Attagene TRANS-FACTORIAL Multi-Species (XSP1) HepG2 Assay for zebrafish Thyroid Hormone Receptor beta (TRb) (AID 2283809). The gist of the method:
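HepG2 cells transiently transfected with multiplexed GAL4-UAS reporter units expressing chimeric zebrafish TRb–Gal4. Dosed 24 h with 3 nM 6-alpha-fluorotestosterone present; reporter mRNA measured by RT-PCR, HpaI digestion and capillary electrophoresis; gain of signal versus DMSO.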

Test [6] can be described thus: ATG_XTT_Cytotoxicity_XSP1: Cytotoxicity Assessment in the Attagene TRANS-FACTORIAL Multi-Species (XSP1) HepG2 Assay (AID 2283810). The gist of the method:
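XTT viability readout taken at 24 hours post-dosing in HepG2 liver cells co-treated with 3 nM 6-alpha-fluorotestosterone. Signal loss relative to DMSO controls reflects cytotoxicity.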

Test [7] can be described thus: ATG_M_06_XSP2: Attagene TRANS-FACTORIAL Multi-Species (XSP2) HepG2 Assay for M06 Transcription Factor (Internal Marker) (AID 2283811).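 Also: hits are increases in signal above the DMSO baseline.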 The gist of the method: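 HepG2, multiplexed reporter transfection; 24 h dosing; AR stimulated with 3 nM 6-alpha-fluorotestosterone + 1.5 nM norgestrel; RNA → RT-PCR → 6-FAM primer extension → HpaI → CE. Positive direction vs DMSO.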

Test [8] relates to turtle Estrogen Receptor (ERa), gene 101933533. Briefly: ATG_trERa_XSP2: Attagene TRANS-FACTORIAL Multi-Species (XSP2) HepG2 Assay for turtle Estrogen Receptor (ERa) (AID 2283812).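 Also: human HepG2 liver cells transiently expressing turtle ERa-Gal4 chimeric receptor; actives raise reporter signal above DMSO so AC50 reflects agonist activity.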 In a few lines:
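HepG2 cells transiently transfected with GAL4-UAS reporter units expressing turtle ERa-Gal4 chimera. Reporter mRNA measured after 24 h dosing by RT-PCR, fluorescent labelling and capillary electrophoresis; gain of signal fitted versus DMSO.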

Test [9] concerns the target GAL4 Transcription Factor (Internal Marker), GAL4 (gene 855828) (UniProt P04386). Briefly: ATG_GAL4_XSP2: Attagene TRANS-FACTORIAL Multi-Species (XSP2) HepG2 Assay for GAL4 Transcription Factor (Internal Marker) (AID 2283814).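 Also: GAL4 reporter mRNA background control in MRTU transfected cells not a receptor target.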 The gist of the method: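 HepG2 cells transiently transfected with GAL4-UAS reporter units, stimulated with 3 nM 6-alpha-fluorotestosterone plus 1.5 nM norgestrel, dosed 24 h. Reporter mRNA by RT-PCR/capillary electrophoresis; gain-of-signal fit versus DMSO, background control.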

In test [10] the target is Estrogen receptor beta (Homo sapiens) (UniProt Q92731). In words: ATG_hERb_XSP2: Attagene TRANS-FACTORIAL Multi-Species (XSP2) HepG2 Assay for human Estrogen Receptor (ERb) (AID 2283813).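 Also: actives raise reporter mRNA above DMSO so AC50 reflects agonist induction.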 In a few lines: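 HepG2 cells transiently transfected with GAL4-UAS reporter units and chimeric human ERb-Gal4, 24 h exposure. Reporter mRNA quantified by RT-PCR with FAM labelling, HpaI digestion and capillary electrophoresis; gain of signal versus DMSO.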
Estrogen receptor beta (Homo sapiens), sequence (Q92731 whole entry, looked up, the tested form may be a part): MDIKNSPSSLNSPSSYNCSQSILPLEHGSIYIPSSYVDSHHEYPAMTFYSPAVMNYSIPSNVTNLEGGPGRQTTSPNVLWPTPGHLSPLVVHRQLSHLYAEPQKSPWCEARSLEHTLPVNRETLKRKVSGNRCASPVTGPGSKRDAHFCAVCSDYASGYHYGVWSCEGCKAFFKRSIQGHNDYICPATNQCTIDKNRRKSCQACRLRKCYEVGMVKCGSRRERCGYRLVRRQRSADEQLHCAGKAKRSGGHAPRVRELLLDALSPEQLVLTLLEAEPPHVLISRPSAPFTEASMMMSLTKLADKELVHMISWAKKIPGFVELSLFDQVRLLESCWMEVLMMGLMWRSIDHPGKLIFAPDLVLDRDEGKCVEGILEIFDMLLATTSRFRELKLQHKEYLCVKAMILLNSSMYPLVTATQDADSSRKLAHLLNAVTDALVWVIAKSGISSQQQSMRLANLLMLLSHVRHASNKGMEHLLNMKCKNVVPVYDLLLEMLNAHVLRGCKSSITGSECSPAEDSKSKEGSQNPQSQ

The values that follow come from PubChem BioAssay (EPA / NIEHS).

The structures appear in SMILES notation. Several values for one entry are separate records, joined by “and”; a condition that tells them apart may be missing. Equal entries are not always repeated. Results filed as inconclusive are left out. A structure can be active in one record and inactive in another. Activity calls are given as the source filed them. The calls were made as follows: active = hit-call score of the fitted dose curve at least 0.9, where 1 is the maximum; inconclusive = response in the unintended direction; inactive = score below 0.9.

GAL4 Transcription Factor (Internal Marker), GAL4 (gene 855828), sequence (P04386 whole entry, looked up, the tested form may be a part): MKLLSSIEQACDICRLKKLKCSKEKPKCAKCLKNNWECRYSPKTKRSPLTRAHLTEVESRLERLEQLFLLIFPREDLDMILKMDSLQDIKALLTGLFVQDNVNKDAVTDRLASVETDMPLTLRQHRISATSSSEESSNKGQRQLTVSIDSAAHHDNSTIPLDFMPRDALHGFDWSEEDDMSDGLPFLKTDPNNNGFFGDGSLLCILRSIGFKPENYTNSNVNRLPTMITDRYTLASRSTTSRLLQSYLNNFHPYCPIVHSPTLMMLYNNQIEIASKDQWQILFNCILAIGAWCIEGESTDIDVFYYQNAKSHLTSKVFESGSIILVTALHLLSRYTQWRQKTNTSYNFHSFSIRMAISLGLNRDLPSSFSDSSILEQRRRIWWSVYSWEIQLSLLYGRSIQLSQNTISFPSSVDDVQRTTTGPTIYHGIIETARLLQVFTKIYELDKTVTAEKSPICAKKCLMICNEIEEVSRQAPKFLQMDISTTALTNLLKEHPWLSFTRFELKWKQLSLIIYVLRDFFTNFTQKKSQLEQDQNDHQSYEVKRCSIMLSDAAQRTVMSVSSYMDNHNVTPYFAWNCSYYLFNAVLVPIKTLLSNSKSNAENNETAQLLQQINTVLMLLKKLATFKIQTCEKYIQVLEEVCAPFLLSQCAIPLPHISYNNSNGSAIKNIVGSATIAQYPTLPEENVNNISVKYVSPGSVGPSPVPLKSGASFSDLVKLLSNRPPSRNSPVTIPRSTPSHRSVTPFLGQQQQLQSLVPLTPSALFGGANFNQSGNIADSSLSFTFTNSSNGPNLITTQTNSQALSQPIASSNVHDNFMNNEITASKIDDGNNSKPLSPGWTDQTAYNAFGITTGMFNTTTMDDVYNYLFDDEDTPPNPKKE
zebrafish Thyroid Hormone Receptor alpha (TRa), thraa (gene 30670), sequence (Q98867 whole entry, looked up, the tested form may be a part): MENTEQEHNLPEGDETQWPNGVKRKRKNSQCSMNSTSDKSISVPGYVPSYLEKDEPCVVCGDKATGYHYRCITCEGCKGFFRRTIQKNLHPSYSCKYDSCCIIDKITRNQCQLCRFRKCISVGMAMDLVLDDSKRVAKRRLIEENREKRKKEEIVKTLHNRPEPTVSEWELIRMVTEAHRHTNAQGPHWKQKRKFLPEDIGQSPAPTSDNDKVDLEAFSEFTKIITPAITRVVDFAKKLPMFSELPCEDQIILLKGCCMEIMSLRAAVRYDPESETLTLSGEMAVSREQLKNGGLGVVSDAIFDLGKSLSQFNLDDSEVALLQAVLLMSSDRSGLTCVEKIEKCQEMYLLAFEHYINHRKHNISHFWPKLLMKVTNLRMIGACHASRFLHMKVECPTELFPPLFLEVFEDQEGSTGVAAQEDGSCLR
zebrafish Thyroid Hormone Receptor beta (TRb), thrb (gene 30607), sequence (Q9PVE4 whole entry, looked up, the tested form may be a part): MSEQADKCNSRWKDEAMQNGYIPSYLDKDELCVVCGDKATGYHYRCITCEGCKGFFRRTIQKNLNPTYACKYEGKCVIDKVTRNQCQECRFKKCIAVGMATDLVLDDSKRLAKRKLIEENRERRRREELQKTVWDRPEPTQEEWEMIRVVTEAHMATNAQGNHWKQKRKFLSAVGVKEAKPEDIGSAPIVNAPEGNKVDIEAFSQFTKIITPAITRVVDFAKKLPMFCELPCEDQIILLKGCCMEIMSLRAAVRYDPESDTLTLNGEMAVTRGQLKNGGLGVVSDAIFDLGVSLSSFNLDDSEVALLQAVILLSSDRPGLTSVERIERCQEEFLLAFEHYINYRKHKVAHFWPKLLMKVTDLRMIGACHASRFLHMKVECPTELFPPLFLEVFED
human Thyroid hormone Receptor alpha (TRa), THRA (gene 7067), sequence (P10827 whole entry, looked up, the tested form may be a part): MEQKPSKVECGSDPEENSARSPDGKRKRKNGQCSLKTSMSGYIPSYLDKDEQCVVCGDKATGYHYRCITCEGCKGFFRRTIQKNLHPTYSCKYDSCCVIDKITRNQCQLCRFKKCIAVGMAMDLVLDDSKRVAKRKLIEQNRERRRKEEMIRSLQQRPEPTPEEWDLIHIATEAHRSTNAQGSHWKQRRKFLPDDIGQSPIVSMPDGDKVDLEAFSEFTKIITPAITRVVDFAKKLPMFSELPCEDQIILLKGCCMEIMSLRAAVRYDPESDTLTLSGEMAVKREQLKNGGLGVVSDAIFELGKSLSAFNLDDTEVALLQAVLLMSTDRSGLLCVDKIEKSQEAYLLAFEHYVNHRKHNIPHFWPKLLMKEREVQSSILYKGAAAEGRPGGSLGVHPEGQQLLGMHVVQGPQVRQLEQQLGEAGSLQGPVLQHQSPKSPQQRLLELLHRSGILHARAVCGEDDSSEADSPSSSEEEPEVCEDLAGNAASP
human Thyroid hormone Receptor beta (TRb), THRB (gene 7068), sequence (P10828 whole entry, looked up): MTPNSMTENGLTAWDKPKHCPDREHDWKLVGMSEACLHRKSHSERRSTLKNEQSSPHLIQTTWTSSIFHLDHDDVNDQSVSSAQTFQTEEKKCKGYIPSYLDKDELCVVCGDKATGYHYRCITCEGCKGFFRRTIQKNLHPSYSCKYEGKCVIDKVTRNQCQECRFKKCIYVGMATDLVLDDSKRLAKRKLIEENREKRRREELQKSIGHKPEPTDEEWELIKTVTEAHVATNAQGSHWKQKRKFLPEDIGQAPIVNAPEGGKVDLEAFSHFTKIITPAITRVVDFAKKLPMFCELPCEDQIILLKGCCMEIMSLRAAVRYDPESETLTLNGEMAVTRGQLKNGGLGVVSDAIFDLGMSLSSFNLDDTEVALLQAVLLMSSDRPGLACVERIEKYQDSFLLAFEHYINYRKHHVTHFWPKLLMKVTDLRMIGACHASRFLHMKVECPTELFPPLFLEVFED

Regarding `C#C[C@]1(O)CC[C@H]2[C@@H]3CCc4cc(O)ccc4[C@H]3CC[C@@]21C`, the call in [1], in test [2], in test [3], in test [4], in test [5] and in [6] was inactive. Also, the result in test [7] was inactive. Besides, in test [8], the AC50 (usually the concentration at which the activity in the assay is half-maximal) was 0.0694 nM (active).

In the case of `CC/C(=C(\c1ccccc1)c1ccc(OCCN(C)C)cc1)c1ccccc1`, the call in [1], in test [3], in test [4], in [5] and in test [7] was inactive. Further, the half-maximal activity concentration (AC50) in test [6] was 26.1 µM (active).

Consider `O=c1cc(-c2ccc(O)cc2)oc2cc(O)cc(O)c12`, for which, in [8], the AC50 is 1510 nM (active) and the outcome was inactive.

Take `CCCCCC(=O)O[C@]1(C(C)=O)CC[C@H]2[C@@H]3CCC4=CC(=O)CC[C@]4(C)[C@H]3CC[C@@]21C`: the molecule was called inactive in [7] and in test [9].

As for `CCCCCCCCOC(=O)c1ccc(O)cc1`, the call in test [7] and in [10] was inactive. Moreover, the AC50 in [8] is 17.1 µM (active) and 1.5 µM (active); in [9], 49.4 µM (active).

On to `CC(C)(C)c1ccc(S)cc1`, for which the result in [7], in [8] and in test [9] was inactive.
